Screens (PubChem BioAssay)
Sampled rows, rich in hits. Any-hit rate of the full collection: about 4.3%.
HSF1 activator = increases HSF-1 driven luciferase reporter signal | NIH3T3-HGL HSF-1 luciferase reporter, MG132, 8 h; 100% = twice DMSO control signal | activation, % at 9 µM | 1.7% of 300,000 active | AID 504408;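 active = mean replicate activation of at least 50% with a set share of replicates each reaching 50%; inconclusive = only one of those two conditions met; inactive = mean below 50% and too few replicates reaching it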;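 also: 0% = median of the neutral control wells and 100% = twice that signal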
SMARCA2 act = SMARCA2 function activation, primary screen. MG213 cells, MMTV-luciferase reporter, dexamethasone, overnight. activation, % at 9.1 µM. 1% of 370,000 active. AID 652017; in the data active = activation above about 7.8%;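 also: 0% = vehicle wells and 100% = reference activator wells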
Wnt act = activates Wnt/beta-catenin signaling in a reporter cell assay; activation, % at 9.35 µM; activator, plate reader; 1.2% of 300,000 active; in the data active = activation above about 30%, passing the limit was not always enough; inconclusive = no clear call, values can overlap the other calls;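 also: 0% = neutral control wells and 100% = positive control wells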
esBAF inh = SWI/SNF esBAF complex inhibition; AID 602393; mouse ES cells, Bmi1-luciferase knock-in reporter, 24 h; 100% = twice the neutral-well signal; reporter increase, % at 12.5 µM; 2% of 350,000 active; in the data active = activation above about 40%; inconclusive = no clear call, values can overlap the other calls;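 also: 0% = median of the plate's neutral control wells and 100% = double that signal; a rise in the Bmi1 reporter signal indicates esBAF inhibition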
MITF TRPM1 HTS = activators of MITF-driven TRPM1 promoter activity in SK-MEL-5 cells | SK-MEL-5 TRPM1-promoter luciferase, 24 h; % of positive control, neutral wells = 0 | activation, % at 12.5 µM | 0.75% of 300,000 active | AID 588334;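 active = mean activation of at least 80% with every replicate also reaching 80%; inconclusive = mean reaches 80% but some replicate falls short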;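 also: 0% = neutral control wells and 100% = parthenolide positive control wells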
HSF1 inhib = HSF1 inhibition. 0.77% of 300,000 active. NIH3T3-HGL HSE-luciferase, MG132-induced, luminescence 8 h; hits give low values. activity change, negative = inhibition, % at 7.5 µM (by protocol);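 active = more than half of replicate wells show activity change below -50%, luminescence cut by over half; inconclusive = some wells, but at most half, below -50%; inactive = no replicate well below -50%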;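 also: luciferase reports HSF-1 transcriptional activity via heat shock element; 0% = median of DMSO wells and -100% = zero luminescence signal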
An asterisk follows results filed as active; ? = inconclusive; . = no result given.

SMILES	HSF1 activator	SMARCA2 act	Wnt act	esBAF inh	MITF TRPM1 HTS	HSF1 inhib
Cc1cc(Nc2ccc(Cl)cc2)nc(N)n1	28.8	4.2	.	35.6	53.2	12.1
Cc1ccc(SCCN2CCN(CCc3ccccc3)CCC2=O)cc1	1.5	1.7	1.2	4.0	3.8	-7.5
Cc1ccc(CNC(=O)NC2CCCCC2)cc1	-2.5	3.1	.	.	30.1	-4.6
Cc1scc(C(=O)N/N=C/c2ccsc2)c1C	12.7	2.5	0.9	.	58.5	16.9
C[C@@H]1CCCCO[C@H](CN(C)C)[C@@H](C)CN([C@@H](C)CO)C(=O)c2cc(NC(=O)NC3CCCCC3)ccc2O1	.	.	.	-2.7	.	.
CCCN(CCC)S(=O)(=O)c1ccc(NC(=O)c2cc(C(=O)OC)cc([N+](=O)[O-])c2)cc1	-70.6	-1.8	-11.2	2.2	-7.8	-61.2*
O=C(COC(=O)c1ccccc1NS(=O)(=O)c1cccs1)NC1CCCCC1	11.9	-3.8	.	.	-8.0	-1.6
CC1=C(CO)C(=O)OC([C@@H](C)C2CC[C@H]3C4C[C@H]5O[C@]56[C@@H](O)C=CC(=O)[C@]6(C)C4CC[C@]23C)C1 (some centres undefined)	64.1*	-8.0	-2.8	-74.8	-106.5	37.7
c1ccc(SCc2nc(-c3ccncc3)no2)cc1	72.6*	4.7	26.3	14.5	91.1*	44.1
COc1ccc(-c2noc(CCCOc3ccccc3)n2)cc1OC	-0.6	0.1	.	-12.1	-2.4	-2.8
Cc1ccc(NC(=O)Nc2ccccc2)nc1	54.4*	4.4	1.4	.	.	33.2
Cc1ccc(-c2csc(C(C#N)=C3CCCC3)n2)cc1	.	1.1	22.9	49.2*	97.8*	.
Cc1ccc(-c2cnc3cc(C)nn3c2)cc1	56.8*	5.0	5.7	.	1.8	16.8
O=C(N/N=C/c1cccs1)c1ccc2ccccc2c1	32.0	0.5	11.6	76.6*	27.7	11.5
Cc1noc(C)c1NC(=O)Nc1ccc2c(c1)CC(=O)N([C@H](C)CO)C[C@H](C)[C@H](CN(C)S(=O)(=O)c1ccc(F)cc1)O2	.	.	.	-4.0	.	.
CC(C)C(=O)Nc1ccc(-c2nc3ncccc3o2)cc1	21.9	2.7	37.4*	-18.0	.	0.0
C[C@H](CO)N1C[C@H](C)[C@@H](CN(C)Cc2ccc(C(=O)O)cc2)Oc2ccc(NC(=O)Nc3ccc4c(c3)OCO4)cc2CC1=O	.	.	.	2.2	.	.
COc1cc(-c2[nH]ncc2CN2CCCC2c2nonc2C)cc(OC)c1OC (centres undefined)	3.8	-0.5	-1.3	.	-12.3	-8.1
C[C@@H]1CCCCO[C@H](CN(C)C(=O)Nc2ccc(F)cc2)[C@H](C)CN([C@H](C)CO)C(=O)c2cc(NS(=O)(=O)c3ccc(F)cc3)ccc2O1	.	.	.	5.9	.	.
BrC(=C\c1ccccc1)/C=N/Nc1nc2ccccc2[nH]1	-2.3	0.6	33.1*	.	29.7	5.7
CC(=O)Nc1cccc(Oc2nc(-c3ccccn3)nc3ccccc23)c1	-0.1	5.6	17.5	.	.	2.7
O=c1c2c(-c3ccccc3)csc2nc2n1CCC2	-13.8	1.1	.	0.4	0.8	-4.1
C[C@@H]1CN([C@@H](C)CO)C(=O)c2cc(C#Cc3cccnc3)cnc2O[C@H]1CN(C)C(=O)CN(C)C	.	.	.	1.5	.	.
CC(C)C#Cc1ccc2c(c1)O[C@H](CN(C)S(C)(=O)=O)[C@H](C)CN([C@H](C)CO)S2(=O)=O	.	.	.	2.4	.	.
C/C(=N\Nc1ccc(Cl)cc1)c1ccncc1	-16.4	2.3	2.9	8.4	.	-4.9
SMILES	HSF1 activator	SMARCA2 act	Wnt act	esBAF inh	MITF TRPM1 HTS	HSF1 inhib
COc1cccc(-c2csc(NC(=O)C3CC3)n2)c1	36.9	3.1	?	61.1*	119.5*	17.6
C=CCSc1n[nH]c(-c2ccccc2)n1	-0.1	1.8	.	53.5*	70.8	9.8
C[C@H]1CN([C@@H](C)CO)C(=O)c2cc(C#CC(C)(C)O)cnc2O[C@@H]1CN(C)C(=O)c1ccccc1F	.	.	.	-1.3	.	.
Clc1ccc(OCc2cc(-c3ccccc3)no2)c(Cl)c1	-23.5	7.5	.	-51.4	10.2	-7.2
CO[C@H](CN(C)C(=O)c1ccccc1F)[C@H](C)CN([C@@H](C)CO)S(=O)(=O)c1ccc(Cl)cc1	.	.	.	-0.5	.	.
O=C(COc1ccc(Cl)cc1)NCCCNC(=O)c1ccccn1	83.9*	-0.1	-1.2	-0.5	-6.5	30.2
Cc1nc(-c2cccc(NC(=O)c3ccc(Br)o3)c2)cs1	.	4.0	1.6	.	7.4	.
Cc1ccc(SC[C@H](c2ccccc2)N2CCN(C)CCC2=O)cc1	2.2	3.4	16.7	50.9*	68.8	2.2
Cn1c(=O)c(=O)n(C)c2cc(S(=O)(=O)Nc3ccc4c(c3)OCCO4)ccc21	-64.3	-8.9	-16.8	-18.9	-27.1	-60.0*
COc1ccc2nc(NC(=O)C3CCN(C(=O)c4ccco4)CC3)sc2c1	-13.8	0.1	9.9	53.4*	.	-0.2
COC(=O)c1sc(NC(=O)c2oc3ccccc3c2C)nc1C	8.6	6.5	.	60.4*	18.2	9.6
CC(O)C(NS(=O)(=O)c1ccc(Cl)cc1)C(=O)OCCOc1ccc(F)cc1 (centres undefined)	.	-3.3	45.4*	-1.3	.	.
Cc1occc1C(=O)N/N=C/C(Br)=C\c1ccccc1	363.2*	2.3	58.4*	.	.	230.2
N/C(=N\OC(=O)c1ccccc1Br)c1cccc([N+](=O)[O-])c1	26.5	5.9	42.6*	2.7	65.0	9.2
NC(=O)NC[C@@H]1CC[C@@H](Cc2ccc(-c3ccccc3)cc2)O1	.	.	.	69.0*	118.1*	.
CCn1c(SCC(=O)c2ccc(O)c(O)c2)nnc1-c1ccccc1OC	8.3	-0.1	.	23.0	-3.7	-1.7
O=C(Nc1ccc2c(c1)OCO2)c1ccc(=O)[nH]n1	3.2	2.4	-1.5	12.0	12.8	14.1
CCn1c(=O)c2c3c(sc2n2cnnc12)CCC3	-68.5	0.7	.	.	-6.2	-58.3*
Cc1ccc(C)c(NC(=O)CCc2nnc3ccc(NCc4ccco4)nn23)c1	-73.3	-0.3	0.2	-1.7	-3.6	-66.5*
O=C(N/N=C/c1cccs1)c1c[nH]c2ccccc12	18.6	4.5	30.5*	?	61.8	24.5
COc1cccc(/C=C2\CCC(C3CCCC3)C2=O)c1OC (centres undefined)	25.8	4.7	29.9	67.4*	74.7	12.6
Cc1ccc(SCc2c(-c3ccccc3)nn(C)c2Cl)cc1	12.9	-0.5	.	-3.1	15.7	-0.7
O=C(NCCc1ccccc1)C1=COCCO1	21.7	4.9	28.1	48.1*	63.1	16.2
COc1ccc(OCCN2C(=O)c3ccccc3C2=O)cc1	-61.8	1.9	4.1	16.6	21.7	-55.5*
Cc1ccc(S(=O)(=O)N(C)C[C@H]2Oc3ncc(C#CC4(O)CCCC4)cc3C(=O)N([C@@H](C)CO)C[C@H]2C)cc1	.	.	.	2.7	.	.
